# Measured values as given in the supplement of paper PMC12494721.
# Experiments:
# Conditions in all cases: 20 µM; incubation time: 27 h, anaerobic, 37 °C;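 for the amine columns active = adjusted P below 0.05 in both replicates with a change the same way and a mean fold change under 0.8 or over 1.25; inactive = the rest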
# [1] = test system: Clostridium sporogenes DSM 1664; assay: growth (OD595) fold change vs plate DMSO controls (fold change (ratio)); higher = more growth
# Summary of the method: (§1)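 Shaken 96-well cultures in mGAM, grown anaerobically for 27 h at 37 °C, were read at 595 nm. OD came from blank-subtracted readings, corrected for background with 20 µM compound solutions in water and scaled by a calibration factor of 5. Growth is the fold change versus the plate's median DMSO control. Values average 2 biological replicates, and any fold change above 1.5 is NA.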
# Escherichia coli IAI1 [2] = assay: as above
# Summary of the method: as §1
# [3] = test system: Klebsiella aerogenes DSM 30053; assay: as above
# Summary of the method: as §1
# [4] = test system: Ruminococcus gnavus DSM 108212; assay: as above
# Summary of the method: as §1
# [5] = test system: Klebsiella aerogenes DSM 30053; assay: fold change of Histamine concentration vs plate DMSO controls (fold change (ratio)); higher = more amine produced, active = hit call of the paper (significant change in both replicates, either direction)
# Summary of the method: (§2)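 Amine values are fold changes relative to DMSO-only wells on the same plate. They derive from 27 h, 37 °C anaerobic mGAM cultures of four gut bacterial strains in 80 µL wells, dosed at 20 µM final, or 50 µM final for sweeteners. Extraction of the whole culture, LC–triple-quadrupole MS in dynamic MRM mode, external calibration curves and within-batch drift correction were used, with 2 biological replicates averaged.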
# [6] = test system: Clostridium sporogenes DSM 1664; assay: fold change of Tryptamine concentration vs plate DMSO controls (fold change (ratio)); higher = more amine produced, active = hit call of the paper (significant change in both replicates, either direction)
# Summary of the method: as §2
# [7] = test system: Ruminococcus gnavus DSM 108212; assay: as above
# Summary of the method: as §2
# Escherichia coli IAI1 [8] = assay: fold change of Putrescine concentration vs plate DMSO controls (fold change (ratio)); higher = more amine produced, active = hit call of the paper (significant change in both replicates, either direction)
# Summary of the method: as §2
# [9] = test system: Klebsiella aerogenes DSM 30053; assay: as above
# Summary of the method: as §2
# Escherichia coli IAI1 [10] = assay: fold change of Cadaverine concentration vs plate DMSO controls (fold change (ratio)); higher = more amine produced, active = hit call of the paper (significant change in both replicates, either direction)
# Summary of the method: as §2
# [11] = test system: Klebsiella aerogenes DSM 30053; assay: as above
# Summary of the method: as §2
# [12] = test system: Ruminococcus gnavus DSM 108212; assay: fold change of 2-Phenylethylamine concentration vs plate DMSO controls (fold change (ratio)); higher = more amine produced, active = hit call of the paper (significant change in both replicates, either direction)
# Summary of the method: as §2
Structure (SMILES),growth [1],growth (Escherichia coli IAI1 [2]),growth [3],growth [4],fold change of Histamine concentration [5],fold change of Tryptamine concentration [6],fold change of Tryptamine concentration [7],fold change of Putrescine concentration (Escherichia coli IAI1 [8]),fold change of Putrescine concentration [9],fold change of Cadaverine concentration (Escherichia coli IAI1 [10]),fold change of Cadaverine concentration [11],fold change of 2-Phenylethylamine concentration [12]
N#CCNC(=O)c1cnccc1C(F)(F)F,1.08,1,0.999,1.12,1.02 (inactive),1 (inactive),1 (inactive),1.01 (inactive),1.01 (inactive),1.03 (inactive),0.997 (inactive),0.951 (inactive)
CCOCn1c(-c2ccc(Cl)cc2)c(C#N)c(Br)c1C(F)(F)F,0.89,1,1.01,0.948,1 (inactive),0.999 (inactive),1.02 (inactive),1.03 (inactive),0.999 (inactive),1.03 (inactive),0.983 (inactive),1.01 (inactive)
CC[C@H]1CCC[C@H](O[C@H]2CC[C@H](N(C)C)[C@@H](C)O2)[C@@H](C)C(=O)C2=C[C@@H]3[C@@H](C=C(C)[C@@H]4C[C@@H](O[C@@H]5O[C@@H](C)[C@H](OC)[C@@H](OC)[C@H]5OC)C[C@@H]34)[C@@H]2CC(=O)O1.CC[C@H]1CCC[C@H](O[C@H]2CC[C@H](N(C)C)[C@@H](C)O2)[C@@H](C)C(=O)C2=C[C@H]3[C@@H]4C[C@H](O[C@@H]5O[C@@H](C)[C@H](OC)[C@@H](OC)[C@H]5OC)C[C@H]4C=C[C@H]3C2CC(=O)O1,1.03,0.983,1.01,0.919,0.93 (inactive),0.96 (inactive),0.984 (inactive),1.02 (inactive),0.991 (inactive),1.01 (inactive),0.992 (inactive),0.982 (inactive)
CCc1nn(C)c(C(=O)NCc2ccc(Oc3ccc(C)cc3)cc2)c1Cl,0.969,1.02,1.01,1.17,0.963 (inactive),0.927 (inactive),1.02 (inactive),0.947 (inactive),1 (inactive),1.01 (inactive),0.998 (inactive),1.04 (inactive)
COP(=S)(OC)Oc1nc(Cl)c(Cl)cc1Cl,1.02,0.989,1.02,1.01,1.03 (inactive),0.986 (inactive),0.898 (inactive),0.986 (inactive),1.02 (inactive),0.99 (inactive),0.991 (inactive),0.866 (inactive)
"CC(=O)OCC1=C(C(=O)O)N2C(=O)[C@@H](N)[C@H]2SC1 [Cephalosporanic acid, 7-amino]",1.05,1.05,0.979,0.924,1.07 (inactive),1.04 (inactive),0.949 (inactive),1.05 (inactive),1.01 (inactive),1 (inactive),0.985 (inactive),0.942 (inactive)
COP(=S)(OC)Oc1ccc(SC)c(C)c1,1.1,1.09,0.997,0.973,0.959 (inactive),1.02 (inactive),1.08 (inactive),0.971 (inactive),0.989 (inactive),0.98 (inactive),1.04 (inactive),1.12 (inactive)
C=CCC1(CC(C)C)C(=O)NC(=O)NC1=O [Butalbital],1.07,1.04,0.966,0.589,1.01 (inactive),1 (inactive),1 (inactive),0.995 (inactive),1.01 (inactive),1.02 (inactive),0.997 (inactive),1 (inactive)
NC(=O)CN1CC(O)CC1=O (centres undefined) [Oxiracetam],0.902,0.994,0.98,0.915,1 (inactive),1.14 (inactive),1.1 (inactive),0.941 (inactive),0.865 (inactive),0.876 (inactive),1.07 (inactive),1.14 (inactive)
C[N+](C)(C)CCCCCCCCCC[N+](C)(C)C [Decamethonium bromide],0.947,0.999,1,1.01,0.907 (inactive),1.13 (inactive),1.13 (inactive),0.923 (inactive),0.933 (inactive),0.877 (inactive),1.08 (inactive),1.11 (inactive)
C[N+]1(C)[C@@H]2CC[C@H]1C[C@@H](OC(=O)C(CO)c1ccccc1)C2 (some centres undefined) [Methylatropine nitrate],0.875,0.835,0.989,0.97,0.978 (inactive),0.99 (inactive),1 (inactive),0.932 (inactive),1.02 (inactive),1.07 (inactive),1.01 (inactive),0.956 (inactive)
CC1C=CC=CCCC=CC=CC=CC=CC(OC2OC(C)C(O)C(N)C2O)CC2OC(O)(CC(O)C(O)CCC(O)CC(O)CC(O)CC(=O)OC(C)C(C)C1O)CC(O)C2C(=O)O (centres undefined) [Nystatine],0.964,0.993,1.01,1.16,0.962 (inactive),0.989 (inactive),1.01 (inactive),0.999 (inactive),1 (inactive),1.05 (inactive),1.01 (inactive),0.998 (inactive)
O=C(CCCN1CCC(n2c(=O)[nH]c3ccccc32)CC1)c1ccc(F)cc1 [Benperidol],1.07,0.943,0.941,0.827,1 (inactive),1.01 (inactive),1.03 (inactive),0.998 (inactive),1.02 (inactive),1.02 (inactive),1.02 (inactive),1.05 (inactive)
O=C(O[C@H]1C[N+]2(CCCOc3ccccc3)CCC1CC2)C(O)(c1cccs1)c1cccs1 [Aclidinium bromide],1.12,1.08,1.03,1.14,1.05 (inactive),1.01 (inactive),0.985 (inactive),1.08 (inactive),1 (inactive),0.982 (inactive),1 (inactive),0.963 (inactive)
c1ccc2c(c1)-c1cccc3cccc-2c13 [Fluoranthene],0.942,0.967,0.964,1.01,1.04 (inactive),1.01 (inactive),1.02 (inactive),0.995 (inactive),1.01 (inactive),1.01 (inactive),0.976 (inactive),1.04 (inactive)
CCCSP(=O)(OCC)Oc1ccc(Br)cc1Cl (centres undefined),0.919,0.968,1.03,0.964,1.01 (inactive),1.03 (inactive),0.941 (inactive),1 (inactive),1.02 (inactive),1.03 (inactive),0.995 (inactive),0.9 (inactive)
CCN(C(C)=O)c1cccc(-c2ccnc3c(C#N)cnn23)c1 [Zaleplon],1.07,0.995,1.05,1.05,0.987 (inactive),0.972 (inactive),1.02 (inactive),1.03 (inactive),0.992 (inactive),1.02 (inactive),1.01 (inactive),1.04 (inactive)
